In PubChem BioAssay (NCI) one finds growth data, which are given here for 40 compounds.

About 83,000 compounds went through this panel and 20% of them were active in at least one assay; those are over-represented in the sample as a whole.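 Single-concentration screen, 48 h exposure, 96-well plates. Endpoint: percent growth. Below 10 = active.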 The source made the active and inactive calls.

The test deals with M14 melanoma. Put plainly: NCI-60 one-dose screen, 48 h (100 = growth as untreated, 0 = no growth, -100 = all killed). The note with it: 10 µM unless noted. How it is done: Growth inhibition of the M14 human tumor cell line is measured as a screen for anti-cancer activity. Cells are grown in 96 well plates and exposed to the test compound for 48 hours. Compounds are tested at a single concentration, which is 10^-5 M for most compounds. The reported endpoint is percent growth (GI% or GIPRCNT), where numbers from 0 - 100% represent growth inhibition, and numbers from -100% - 0 represent cell death. For example, a value of 40 represents 60% growth inhibition. A value of 0 means no net growth occurred over the course of the experiment. A value of -40 indicates 40% of cells at the beginning of the experiment died by the end of the experiment. A value of -100 means all cells are dead at the end of the experiment.
NCI-60 Human Tumor Cell Lines Screen was performed using the standard one-dose NCI protocol, which is described in more detail at https://dtp.cancer.gov/discovery_development/nci-60/default.htm.
Compounds with GIPRCNT values below 10 were considered active. Activity score was based on GIPRCNT using the following formula: […]
Score is 0 for GIPRCNT values of 100 or above, 50 for GIPRCNT values of 0, and 100 for GIPRCNT values of -100.
`CC(=O)c1cc2c(N)c(C(=O)Nc3cccc(F)c3C)sc2nc1C`: the growth was 65.2% (inactive).

Take `COC[C@H](C)n1c(C2CCOCC2)nc2cnc3cc(-c4c(C)noc4C)c(OC)cc3c21`: the growth is 42.5% (inactive).

As to `COc1ccc(C(=O)c2sc3nc4c(c(-c5cccnc5)c3c2N)CCCC4)cc1OC`, the growth is 118% (inactive).

As to `N#Cc1c(-c2ccc(Cl)cc2)nc(N=Nc2c(O)[nH]c3ccc(Cl)cc23)nc1N1CCOCC1`, the growth was 93.6% (inactive).

Take `Cc1cc(C)nc(SC2=C(Nc3cc(Cl)ccc3O)C(=O)N(Cc3ccccc3)C2=O)n1`: the growth is 95.2% [30 µM] (inactive).

With `COc1cccc2c1C(=O)c1c(O)c3c(c(O)c1C2=O)C[C@](O)(C(=O)CO)C[C@H]3O[C@@H]1C[C@@H](NC(=O)CCCCCN(C)C2(c3ccc(F)cc3)CC3CCC2C3)[C@H](O)[C@@H](C)O1` (stereo not given in full), the growth was -41.3% (active).

For `COc1cc(C=Nc2oc(-c3ccccc3)c(-c3ccccc3)c2C#N)cc(CN2CCCCC2)c1O`, the growth is 109% (inactive).

For the compound `COc1ccc2nc(NC(=O)CSc3nnc4n3S(=O)(=O)c3ccccc3N4c3ccccc3)sc2c1`, the growth was 100% (inactive).

Turning to `O=C(/C=C/c1ccc(C(F)(F)F)cc1)Nc1ccc(C=C2c3ccccc3C(=O)c3ccccc32)cc1`, the growth is 59.1% (inactive).

For `CCCN1CCN(c2ccc3nc(-c4ccc5nc(-c6ccc(OCC)cc6)[nH]c5c4)[nH]c3c2)CC1`, the growth was -27.2% (active).

With `COc1cc(-c2nc3ccccc3[nH]2)ccc1OCC(=O)N=Nc1c(O)[nH]c2ccc(Cl)cc12`, the growth was -71.7% (active).

Regarding `CN(C)CCCNc1c2ccccc2nc2ccccc12`, the growth was 98% (inactive).

For `Nc1ccn(-c2ccc(Br)cc2)c(=O)n1`, the growth was 104% (inactive).

On to `O=C1CSC(=S)N1CCc1ccc(O)cc1`, for which the growth is 87.9% (inactive).

Regarding `CC(=O)c1cc2c(N)c(C(=O)Nc3ccccc3)sc2nc1C`, the growth was 43.5% (inactive).

In the case of `O=C1NC(=O)C(c2ccc(Cl)cc2Cl)N1` (stereo not given), the growth was 106% (inactive).

Consider `COc1ccc(Nc2c3c4c(cccc4[nH]c2=O)C(=O)c2ccccc2-3)cc1`, for which the growth is 11.7% (inactive).

Take `CC1=C[C@H]2c3c(c(O)c(O)c4oc5ccccc5c(=O)c34)[C@H](c3cc(O)c(O)c4oc5ccccc5c(=O)c34)[C@H]2C(C)(C)C1`: the growth is -70.4% (active).

On to `CC(C)C1=C[C@@]23CC[C@@H]4[C@](C)(CCC[C@@]4(C)C(=O)N4CCCNCC4)[C@H]2C[C@@H]1[C@H]1C(=O)CCC(=O)[C@H]13`, for which the growth is 93% (inactive).

In the case of `O=C1CC[C@H](c2ccc(O)c3c2C(=O)[C@@H]2O[C@@H]2C3=O)c2cccc(O)c21`, the growth was 69.6% (inactive).

Take `O=C1NC(=Nc2ccc(O)cc2)S/C1=C\c1cccc(Cl)c1`: the growth is 56.7% (inactive).

On to `CC(C)CC1C(=O)N2CCC[C@H]2C2(O)O[C@](NC(=O)C3C=C4c5cccc6[nH]c(Br)c(c56)C[C@H]4N(C)C3)(C(C)C)C(=O)N12` (stereo not given in full), for which the growth is 66.3% (inactive).

With `NC(=O)c1cc(I)ccc1NC(=O)/C=C/c1ccccc1Cl`, the growth was 4.96% (active).

On to `Cc1ccc2c(C(C[N+](=O)[O-])c3ccco3)c(-c3ccccc3)[nH]c2c1` (stereo not given), for which the growth is 7.34% (active).

On to `O=C(COc1ccc(/C=C2\CSc3ccccc3C2=O)cc1)Nc1nccs1`, for which the growth is 89.6% (inactive).

Take `C/C1=C\CC[C@@]2(C)O[C@H]2[C@H]2OC(=O)C(CN3CCN(CC4C(=O)O[C@H]5[C@H]4CC/C(C)=C/CC[C@@]4(C)O[C@@H]54)CC3)[C@@H]2CC1` (stereo not given in full): the growth is 93.1% (inactive).

With `CCCCN1CCCn2c1nc1c2c(=O)n(CCC)c(=O)n1CCC`, the growth is 110% (inactive).

Turning to `CC(=O)c1nc2ccccc2n1CC(=O)c1cccc(Cl)c1`, the growth was 16.6% (inactive).

Turning to `Nc1nc2ccc3[nH]ncc3c2c2c1CCCC2`, the growth is 1.67% (active).

Regarding `Cc1ccc(NS(=O)(=O)c2ccc(-c3cnc(C4CC4)o3)cc2)cc1C`, the growth is 25.6% (inactive).

Consider `O=C1c2ccccc2C(=O)c2c1ccc1[nH]c(-c3cccs3)nc21`, for which the growth was 106% (inactive).

Regarding `O=C(N/N=C/c1c[nH]c2ccccc12)c1cc(-c2ccccc2)on1`, the growth is 88.6% (inactive).

As to `Cc1cc(C)nc(SC2=C(Nc3ccc(C)c(Cl)c3)C(=O)N(Cc3ccccc3)C2=O)n1`, the growth is 64% [30 µM] (inactive).

For the compound `COc1ccc(SC2c3ccc(C)cc3Oc3nc(N)c(C#N)c(N)c32)cc1` (stereo not given), the growth is -76.5% (active).

Consider `COc1ccc(Nc2nc(SC)nc(-c3cccc([N+](=O)[O-])c3)c2C#N)cc1`, for which the growth was 74.9% (inactive).

As for `O=C1c2cccc3cccc(c23)C(=O)N1CCCCN1CCN(CCCCOc2ccc(-c3nc4ccc(N5CCOCC5)cc4[nH]3)cc2)CC1`, the growth is 98.4% (inactive).

For the compound `CC/C=C\C[C@H](O)C/C=C1/C(=O)C=C[C@@]1(C)C/C=C\CCCC(=O)OC`, the growth is 101% (inactive).

Turning to `O=C(N(c1ccccc1)c1ccccc1)n1ccc2nc(Cl)nc(Cl)c21`, the growth is 69.9% (inactive).

Take `COc1ccc2cc(-c3nn(-c4ccc(C(=O)O)cc4)cc3CO)ccc2c1`: the growth was 98.7% (inactive).

For the compound `c1ccc(-c2cc3n4c(-c5ccccc5)nn(-c5ccccc5)c4cnc-3n2)cc1`, the growth was 71.4% (inactive).
